Numbering of substitutions follows the chain as printed.

The source of these data is PMC8384837, “Expanding the binding specificity for RNA recognition by a PUF domain”.

Common to all, as to assay: yeast three-hybrid, YBZ-1, SC-Leu-His + 0.5 mM 3-AT, 4 days
Holding throughout (conditions): tags: N-Gal4 AD-HA kept; label: inside an RPR1-promoter hybrid RNA with tandem MS2 sites; ssRNA

One assay has as its target T1, PUM1 PUF domain R6-SWQ (Homo sapiens, UniProt Q14671 828-1176, N1043S;Y1044W).
T1 sequence: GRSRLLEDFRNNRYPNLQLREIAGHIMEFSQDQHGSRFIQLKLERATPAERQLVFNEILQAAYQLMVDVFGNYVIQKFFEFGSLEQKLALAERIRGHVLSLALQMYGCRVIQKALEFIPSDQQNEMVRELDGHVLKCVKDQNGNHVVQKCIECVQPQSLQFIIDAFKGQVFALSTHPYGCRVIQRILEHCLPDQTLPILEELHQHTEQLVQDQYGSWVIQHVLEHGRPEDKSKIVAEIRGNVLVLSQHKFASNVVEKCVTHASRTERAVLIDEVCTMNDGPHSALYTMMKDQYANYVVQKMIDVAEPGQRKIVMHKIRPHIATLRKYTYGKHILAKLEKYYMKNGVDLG
Put shortly: (§1)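 Repeat regions from input (SC-Leu) and selection (SC-Leu-His + 0.5 mM 3-AT) plates were PCR-amplified and Illumina-sequenced after four days of growth. The cells were strain YBZ-1 with a LexA–MS2 coat fusion and a HIS3 reporter, co-expressing Pumilio-1 PUF domain libraries and matching RNA elements from a centromeric plasmid. The interaction score is the log change in variant frequency from input to selection, taken in log2 with a pseudocount of 1 for absent variants.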

A further assay concerns the target T2, PUM1 PUF domain R6-RWR (Homo sapiens, UniProt Q14671 828-1176, N1043R;Y1044W;Q1047R).
T2 sequence: T1 sequence with S216R, Q220R
A digest of the protocol:
as §1

A further assay has as its target PUM1 PUF domain R5-SEQ (Homo sapiens, UniProt Q14671 828-1176, C1007S;R1008E). A digest of the protocol:
as §1

A further assay deals with PUM1 PUF domain R3-TRP (Homo sapiens, UniProt Q14671 828-1176, C935T;Q939P). A digest of the protocol:
as §1

The target in the next assay is PUM1 PUF domain R3-FWR (Homo sapiens, UniProt Q14671 828-1176, C935F;R936W;Q939R). Put shortly: as §1
A further assay has as its target PUM1 PUF domain R3-GHG (Homo sapiens, UniProt Q14671 828-1176, C935G;R936H;Q939G). Put shortly:
as §1

The next assay addresses PUM1 PUF domain R7-CWP (Homo sapiens, UniProt Q14671 828-1176, S1079C;N1080W;E1083P). Put shortly:
as §1

The target in a further assay is PUM1 PUF domain R4-WGW (Homo sapiens, UniProt Q14671 828-1176, N971W;H972G;Q975W). A digest of the protocol:
as §1

A further assay has as its target PUM1 PUF domain R5-LHR (Homo sapiens, UniProt Q14671 828-1176, C1007L;R1008H;Q1011R). Put shortly:
as §1

In a further assay the target is PUM1 PUF domain R8-TRR (Homo sapiens, UniProt Q14671 828-1176, N1122T;Y1123R;Q1126R). Put shortly:
as §1

A further assay has as its target PUM1 PUF domain R3-GFD (Homo sapiens, UniProt Q14671 828-1176, C935G;R936F;Q939D). Put shortly: as §1
Another assay deals with PUM1 PUF domain R3-PRE (Homo sapiens, UniProt Q14671 828-1176, C935P;Q939E). Put shortly: as §1
The next assay deals with PUM1 PUF domain R4-PHQ (Homo sapiens, UniProt Q14671 828-1176, N971P). Put shortly: as §1
For another assay, the target named is PUM1 PUF domain R4-FNL (Homo sapiens, UniProt Q14671 828-1176, N971F;H972N;Q975L). A digest of the protocol: as §1
The target of another assay is PUM1 PUF domain R4-AWP (Homo sapiens, UniProt Q14671 828-1176, N971A;H972W;Q975P). A digest of the protocol:
as §1

Consider “GGCUAGAACUAGUGGAUCCCCCGGCGCCCGGCGGCUCGAGCCCGGGUAAGUGGAAAUAGUCUGCAUGCCGCCGGGCGCCAUGCCUGCAGGUCGACUCUAGAAAACAUG”, for which the results for the binding signal in the assay with PUM1 PUF domain R6-SWQ and with PUM1 PUF domain R6-RWR were 3.61 log2 enrichment (interaction score) and 1.16 log2 enrichment (interaction score), respectively.
“GGCUAGAACUAGUGGAUCCCCCGGCGCCCGGCGGCUCGAGCCCGGGUAAGUGUGAAUAGUCUGCAUGCCGCCGGGCGCCAUGCCUGCAGGUCGACUCUAGAAAACAUG”: the binding signal in the assay with PUM1 PUF domain R5-SEQ was 3.78 log2 enrichment (interaction score).
As for “GGCUAGAACUAGUGGAUCCCCCGGCGCCCGGCGGCUCGAGCCCGGGUAAGUGUAAUUAGUCUGCAUGCCGCCGGGCGCCAUGCCUGCAGGUCGACUCUAGAAAACAUG”, the binding signal with PUM1 PUF domain R3-TRP was 1.29 log2 enrichment (interaction score); in the assay with PUM1 PUF domain R3-FWR it was 2.94 log2 enrichment (interaction score); in the assay with PUM1 PUF domain R3-GHG, 1.43 log2 enrichment (interaction score).
“GGCUAGAACUAGUGGAUCCCCCGGCGCCCGGCGGCUCGAGCCCGGGUAAGUUUAAAUAGUCUGCAUGCCGCCGGGCGCCAUGCCUGCAGGUCGACUCUAGAAAACAUG”: the binding signal with PUM1 PUF domain R7-CWP is 4.38 log2 enrichment (interaction score).
Turning to “GGCUAGAACUAGUGGAUCCCCCGGCGCCCGGCGGCUCGAGCCCGGGUAAGUGUAAAUAGUCUGCAUGCCGCCGGGCGCCAUGCCUGCAGGUCGACUCUAGAAAACAUG”, the binding signal is 4.51 log2 enrichment (interaction score) with PUM1 PUF domain R3-TRP; 3.2 log2 enrichment (interaction score) in the assay with PUM1 PUF domain R4-WGW; 3.11 log2 enrichment (interaction score) with PUM1 PUF domain R5-LHR; 0.88 log2 enrichment (interaction score) in the assay with PUM1 PUF domain R3-FWR; 1.14 log2 enrichment (interaction score) with PUM1 PUF domain R8-TRR; 5.65 log2 enrichment (interaction score) in the assay with PUM1 PUF domain R3-GFD. For the same sequence, the binding signal in the assay with PUM1 PUF domain R3-PRE was 3.66 log2 enrichment (interaction score); with PUM1 PUF domain R3-GHG, 3.44 log2 enrichment (interaction score); with PUM1 PUF domain R6-RWR it was 6.07 log2 enrichment (interaction score).
Consider “GGCUAGAACUAGUGGAUCCCCCGGCGCCCGGCGGCUCGAGCCCGGGUAAGUGCAAAUAGUCUGCAUGCCGCCGGGCGCCAUGCCUGCAGGUCGACUCUAGAAAACAUG”, for which the binding signal with PUM1 PUF domain R6-RWR was 1.4 log2 enrichment (interaction score).
As to “GGCUAGAACUAGUGGAUCCCCCGGCGCCCGGCGGCUCGAGCCCGGGUAAGUGUACAUAGUCUGCAUGCCGCCGGGCGCCAUGCCUGCAGGUCGACUCUAGAAAACAUG”, the binding signal with PUM1 PUF domain R4-PHQ is 2.14 log2 enrichment (interaction score); with PUM1 PUF domain R4-WGW, 2 log2 enrichment (interaction score); in the assay with PUM1 PUF domain R4-FNL it was 1.89 log2 enrichment (interaction score); in the assay with PUM1 PUF domain R4-AWP, 5.02 log2 enrichment (interaction score).
